The panel holds about 83,000 compounds, 20% with a hit somewhere; the sample as a whole holds those more often.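 Single-concentration screen, 48 h exposure, 96-well plates. Endpoint: percent growth. Below 10 = active.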 Active and inactive are the calls of the source.

The test has as its system HL-60(TB) leukemia. The experiment in a line: NCI-60 one-dose screen, 48 h (100 = growth as untreated, 0 = no growth, -100 = all killed). The conditions noted are these: 10 µM unless noted.
With `NS(=O)(=O)c1ccc(CCN2C(=O)c3cc(Cl)c(Cl)cc3C2=O)cc1`, the growth is 86.5% (inactive). On to `O=C(Nc1ccccc1)c1cc2ccccc2s1`, for which the growth was 61.6% (inactive). Next, `COc1cc2nccc(Oc3ccc(NC(=O)C4(C(=O)Nc5ccc(F)cc5)CC4)cc3)c2cc1Oc1ccc(N)cn1`: 22.9% (inactive); `COc1ccc(-n2c(=O)c3ccccc3n(Cc3ccc(C(=O)NO)cc3)c2=O)cc1`: -4.17% (active). Next, `COc1ccc2nc3cc(Cl)ccc3c(Nc3cc(C(C)C)c(O)cc3C)c2c1`: 7.64% (active); `O=C(NCCNc1nccc(-c2c(-c3cccc(O)c3)nc3sccn23)n1)c1cc(N2CCOCC2)cc(C(F)(F)F)c1`: 102% (inactive). For `CNC(=O)c1cc(-n2ccc3cc(NC(=O)c4ccc(N5CCOCC5)c(C(F)(F)F)c4)ccc32)ccn1` the value was 66.3% (inactive); for `COc1ccc(Nc2ncc(Br)c(NCCCNC(=O)c3cccs3)n2)cc1`, 17.7% (inactive). `O=c1cc(N/N=C/c2ccc(F)cc2)c2cc(Cl)ccc2[nH]1`: the growth was -9.23% (active).

As for `Nc1cccc2c1C(=O)c1cccc(NC(=O)c3ccccc3)c1C2=O`, the growth was 1.36% (active). `C(=C\c1c[nH]c2ccccc12)/c1ccc2ccccc2n1`: the growth was 2.85% (active). Next, `O=C(NOC(=O)c1ccccc1)c1ccccc1`: 87.1% (inactive); `CCOC(=O)c1c(C)nc2c(c1N)CC(=O)N2Cc1ccc(OC)cc1`: 110% (inactive); `COc1ccc(C2CC(=O)c3c(O)cc(OC4OC(COC5OC(C)C(O)C(O)C5O)C(O)C(O)C4O)cc3O2)cc1O` (stereo not given): 131% (inactive). For `COc1ccc(S(=O)(=O)NCCCNc2cc(-c3c(-c4cccc(OC)c4)nc4sccn34)ccn2)cc1` the value was 32.7% (inactive); for `Cn1cc(-c2csc(-c3cn(C(=O)OC(C)(C)C)c4ccccc34)n2)c2cccnc21`, 65.8% (inactive). For `c1ccc(-c2ccc3c(c2)C2(CCNCC2)CN3)cc1` the value was 93.7% (inactive).

Turning to `O=C(C[n+]1cccc2ccccc21)c1ccc(O)c(O)c1`, the growth was -20% (active). With `Clc1ccc2c(NCCNc3nc(N4CCCC4)nc4ccccc34)ccnc2c1`, the growth was -70% (active). For `CNC(=O)c1cc(Oc2ccc3nc(Nc4ccc(Cl)c(C(F)(F)F)c4)ccc3c2)ccn1` the value was 62.6% (inactive); for `O=C(NC1CCCCC1)OCc1c(COC(=O)NC2CCCCC2)c(-c2ccc(Cl)c(Cl)c2)n2c1CCC2`, -35.6% (active); for `C=C1c2c(C)nn(-c3ccc(S(N)(=O)=O)cc3)c2N(C)C23CC1C1(C)c4c(C)nn(-c5ccc(S(N)(=O)=O)cc5)c4N(C)C(C)(CC12)C3` (stereo not given), 8.58% (active). Next, `Nc1nc(Nc2ccc(OCc3cccc(F)c3)cc2)c2c(n1)[nH]c1ccc(O)cc12`: -64.8% (active). For `Cc1cc(C)c(C(=O)c2cccs2)c(C)c1`, the growth is 98.3% (inactive). For `COc1ccc(/C=C2\Oc3cc(OCCCCN4CCCC4)ccc3C2=O)cc1` the value was 92.1% (inactive); for `Nc1nc2ccccc2c2c(=O)c3ccc(Cl)cc3sc12`, 92.1% (inactive). Next, `C=C1C(=O)O[C@H]2[C@H]1CC/C(COC(=O)CCSSCCC(=O)OC/C1=C/CC[C@@]3(C)O[C@H]3[C@H]3OC(=O)C(=C)[C@@H]3CC1)=C\CC[C@@]1(C)O[C@@H]21`: -47.9% (active). For the compound `CN(C)CCOC(=O)Nc1ccc(Cl)cc1`, the growth was 100% (inactive). Next, `O=C(O)c1ccc(CO)o1`: 85.6% (inactive).

For `N=c1n(Cc2ccccc2)c(N)cc(=O)n1Cc1ccccc1`, the growth was 11.3% (inactive).

For `Cn1ccc(=O)nc1`, the growth was 105% (inactive). For `COc1cccc(NCc2nnc(Nc3ccc(Cl)cc3)c3ccccc23)c1`, the growth was -27.1% (active).

Consider `CC/C(Cc1ccccc1)=C(/c1ccc(O)cc1)c1ccc(OCCN2CCCC2)cc1`, for which the growth is -56.9% (active). Next, `CCN(CCN(C)C)C(=O)CNCc1cc(C(N)=O)ccn1`: 88.7% (inactive); `O=c1cc(-c2ccc(OCc3ccccc3)cc2)oc2c(I)c(OCc3ccccc3)cc(OCc3ccccc3)c12`: 117% (inactive); `O=S(=O)(Nc1cc(F)cc(F)c1)c1ccc(-c2cnc(C3CC3)o2)cc1`: 9.05% (active). Next, `S=C(Nc1ccc(Cl)cc1)Nc1ccc(Cl)cc1` (tested in a mixture with another compound): 8.57% (active); `O=C(CSc1nc2ccccc2[nH]1)Nc1ccc(-c2nc3ccccc3s2)c(Cl)c1`: 62% (inactive); `COc1cc(C2CC(=O)Nc3c2c(C)nn3-c2nc3ccccc3[nH]2)c(OC)c(OC)c1OC` (stereo not given): 21.5% (inactive). Next, `Cn1c2c(c3ccccc31)CCN1C[C@@H]3CCCC[C@H]3C[C@@H]21`: 2.52% (active).

These data come from PubChem BioAssay (NCI).
